The text below walks through data of the supplement of paper PMC10849652.

Targets with a hit are over-represented here; the source holds about 7,900 in all. About 0.6% of all pairs of compound and target were hits. A number with no mark means an inactive call.

What all share (assay): log2 fold change, soluble protein after heating vs DMSO (PISA); higher = thermal stabilisation; K562 cells, 10 uM, 30 min; active = over 0.2 and 3.5 SD of the protein, either way, in both replicates (recomputed)
Compound in assay [1]: CS(=O)(=O)c1ccc(-c2cnc(N)c(C(=O)Nc3ccccc3)n2)cc1
Summed up: (§1)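 Aliquots of K562 cells (2×10^6 cells/mL) treated with 10 μM compound for 30 min were heated for 3 min over 48°C-58°C. After pooling and extraction in PBS with 0.5% NP-40 at 4°C, soluble protein from a 21,000xg, 90 min spin was quantified by TMTpro 16plex LC-MS/MS with channel sums equalised. Thermal stability is expressed against control samples, from duplicates, as a log2 fold change.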

Compound in assay [2]: C[C@@H]1COCCN1C2=NC(=NC(=C2)C3(CC3)S(=O)(=O)C)C4=C5C=CNC5=CC=C4
Summed up: as §1

Compound in assay [3]: C[C@H](C1=CC=C(C=C1)C(=O)NC2=C3C=CNC3=NC=C2)N
The method in brief:
as §1

Compound in assay [4]: C[C@H](Nc1ncnc2nc[nH]c12)c1cc2cccc(Cl)c2c(=O)n1-c1ccccc1 [duvelisib]
The method in brief:
as §1

Compound in assay [5]: Cc1cc(Nc2cc(CN3CCOCC3)c3nc(C)c(Cc4ccc(Cl)cc4F)n3n2)n[nH]1 [gandotinib]
The method in brief:
as §1

Compound in assay [6]: Cc1cc(Nc2cc(N3CCN(C)CC3)nc(Sc3ccc(NC(=O)C4CC4)cc3)n2)n[nH]1 [tozasertib]
Summed up:
as §1

Compound in assay [7]: Cc1cc(SCc2sc(-c3ccc(C(F)(F)F)cc3)nc2C)ccc1OCC(=O)O
Summed up:
as §1

Compound in assay [8]: Cc1ccc(C(=O)N(CCCN)[C@@H](c2nc3cc(Cl)ccc3c(=O)n2Cc2ccccc2)C(C)C)cc1 [ispinesib]
Summed up:
as §1

Compound in assay [9]: Cc1ccc(NC(=O)c2ccc(CN3CC[C@H](N(C)C)C3)c(C(F)(F)F)c2)cc1Nc1nccc(-c2cncnc2)n1 [bafetinib]
Summed up:
as §1

Compound in assay [10]: Cc1cccc(CC(=O)N2CCc3c2ccc(-c2cn(C)c4ncnc(N)c24)c3F)n1
The method in brief: as §1

Compound in assay [11]: Cc1cn(-c2cc(NC(=O)c3ccc(C)c(Nc4nccc(-c5cccnc5)n4)c3)cc(C(F)(F)F)c2)cn1 [nilotinib]
Summed up: as §1

Compound in assay [12]: Cc1nc(Nc2n[nH]c3c2CN(C(=O)N[C@H](CN(C)C)c2ccccc2)C3(C)C)c2sccc2n1
Summed up:
as §1

Compound in assay [13]: Cc1nc(Nc2ncc(C(=O)Nc3c(C)cccc3Cl)s2)cc(N2CCN(CCO)CC2)n1 [dasatinib]
The method in brief: as §1

Compound in assay [14]: Cc1ncc(-c2ccnc(Nc3ccc(S(C)(=O)=O)cc3)n2)n1C(C)C
Summed up: as §1

Compound in assay [15]: Cn1cc(-c2ccc3c(c2)CCN3C(=O)Cc2cccc(C(F)(F)F)c2)c2c(N)ncnc21
Summed up:
as §1

Compound in assay [16]: Cn1cc(-c2ccc3nnc(C(F)(F)c4ccc5ncccc5c4)n3n2)cn1
Summed up: as §1

Compound in assay [17]: Cn1cncc1[C@@](N)(c1ccc(Cl)cc1)c1ccc2c(c1)c(-c1cccc(Cl)c1)cc(=O)n2C [tipifarnib]
The method in brief:
as §1

Compound in assay [18]: FC(F)(F)c1ccc(/C=C/c2nc(COc3ccc(CCCCn4ccnn4)cc3)co2)cc1 [mubritinib]
Summed up:
as §1

Compound in assay [19]: C[C@@H](Oc1cc(-c2cnn(C3CCNCC3)c2)cnc1N)c1c(Cl)ccc(F)c1Cl [crizotinib]
The method in brief: as §1

Compound in assay [20]: Cc1ccc(-n2nc(C(C)(C)C)cc2NC(=O)Nc2ccc(OCCN3CCOCC3)c3ccccc23)cc1 [doramapimod]
The method in brief: as §1

Sequence of UniProt Q6R327 (Q6R327 whole entry, looked up): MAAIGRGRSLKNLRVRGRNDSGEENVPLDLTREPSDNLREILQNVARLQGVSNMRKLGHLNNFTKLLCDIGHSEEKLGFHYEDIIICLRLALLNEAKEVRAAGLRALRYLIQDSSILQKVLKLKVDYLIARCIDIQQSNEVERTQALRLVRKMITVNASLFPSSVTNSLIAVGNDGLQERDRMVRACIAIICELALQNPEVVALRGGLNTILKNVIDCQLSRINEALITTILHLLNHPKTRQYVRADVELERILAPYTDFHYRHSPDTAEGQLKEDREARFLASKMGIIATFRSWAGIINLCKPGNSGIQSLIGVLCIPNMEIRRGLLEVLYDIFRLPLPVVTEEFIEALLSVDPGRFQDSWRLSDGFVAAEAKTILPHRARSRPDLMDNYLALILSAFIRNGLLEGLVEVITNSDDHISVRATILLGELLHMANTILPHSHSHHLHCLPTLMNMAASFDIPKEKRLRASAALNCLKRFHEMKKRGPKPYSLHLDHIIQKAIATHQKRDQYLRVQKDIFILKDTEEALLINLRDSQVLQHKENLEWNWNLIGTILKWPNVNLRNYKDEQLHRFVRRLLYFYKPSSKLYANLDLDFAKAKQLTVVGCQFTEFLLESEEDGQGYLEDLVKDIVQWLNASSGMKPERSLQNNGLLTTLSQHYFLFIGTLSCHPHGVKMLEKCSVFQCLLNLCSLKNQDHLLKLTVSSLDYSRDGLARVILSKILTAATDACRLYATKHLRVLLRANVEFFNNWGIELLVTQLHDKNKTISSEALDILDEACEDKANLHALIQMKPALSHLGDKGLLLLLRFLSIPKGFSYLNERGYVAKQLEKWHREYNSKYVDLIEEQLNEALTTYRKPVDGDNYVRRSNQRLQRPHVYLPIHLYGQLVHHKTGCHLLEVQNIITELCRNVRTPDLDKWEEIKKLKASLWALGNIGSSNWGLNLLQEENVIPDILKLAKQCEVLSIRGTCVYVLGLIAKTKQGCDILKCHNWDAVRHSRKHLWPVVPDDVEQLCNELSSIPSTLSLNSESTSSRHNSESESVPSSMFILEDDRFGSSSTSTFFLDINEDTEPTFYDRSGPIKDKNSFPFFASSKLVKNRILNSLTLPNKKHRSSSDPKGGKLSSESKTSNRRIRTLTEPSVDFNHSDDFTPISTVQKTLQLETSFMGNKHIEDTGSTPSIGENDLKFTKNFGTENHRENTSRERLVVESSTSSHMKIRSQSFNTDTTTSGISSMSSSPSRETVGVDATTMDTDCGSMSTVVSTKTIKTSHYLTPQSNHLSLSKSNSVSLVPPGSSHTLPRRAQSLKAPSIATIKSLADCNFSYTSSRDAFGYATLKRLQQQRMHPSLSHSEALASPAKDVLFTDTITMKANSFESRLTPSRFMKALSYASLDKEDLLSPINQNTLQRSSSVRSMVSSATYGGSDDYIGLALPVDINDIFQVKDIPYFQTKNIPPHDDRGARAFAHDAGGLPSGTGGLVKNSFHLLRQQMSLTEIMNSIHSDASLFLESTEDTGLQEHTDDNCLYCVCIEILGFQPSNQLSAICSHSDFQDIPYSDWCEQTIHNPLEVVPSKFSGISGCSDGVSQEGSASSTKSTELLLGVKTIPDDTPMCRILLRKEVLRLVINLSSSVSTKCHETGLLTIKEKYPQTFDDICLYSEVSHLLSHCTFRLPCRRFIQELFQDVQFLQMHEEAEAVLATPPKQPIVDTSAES
Sequence of UniProt P60602 (P60602 whole entry, looked up): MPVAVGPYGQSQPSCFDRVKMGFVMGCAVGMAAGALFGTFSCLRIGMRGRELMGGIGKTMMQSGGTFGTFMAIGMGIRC
Sequence of UniProt Q9Y3L5 (Q9Y3L5 whole entry, looked up): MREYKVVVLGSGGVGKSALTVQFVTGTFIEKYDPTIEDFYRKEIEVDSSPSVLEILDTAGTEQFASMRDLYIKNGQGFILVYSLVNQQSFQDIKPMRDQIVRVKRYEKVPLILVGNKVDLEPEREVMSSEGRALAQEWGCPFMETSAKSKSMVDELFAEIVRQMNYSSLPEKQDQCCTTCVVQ
Sequence of UniProt Q02383 (Q02383 whole entry, looked up): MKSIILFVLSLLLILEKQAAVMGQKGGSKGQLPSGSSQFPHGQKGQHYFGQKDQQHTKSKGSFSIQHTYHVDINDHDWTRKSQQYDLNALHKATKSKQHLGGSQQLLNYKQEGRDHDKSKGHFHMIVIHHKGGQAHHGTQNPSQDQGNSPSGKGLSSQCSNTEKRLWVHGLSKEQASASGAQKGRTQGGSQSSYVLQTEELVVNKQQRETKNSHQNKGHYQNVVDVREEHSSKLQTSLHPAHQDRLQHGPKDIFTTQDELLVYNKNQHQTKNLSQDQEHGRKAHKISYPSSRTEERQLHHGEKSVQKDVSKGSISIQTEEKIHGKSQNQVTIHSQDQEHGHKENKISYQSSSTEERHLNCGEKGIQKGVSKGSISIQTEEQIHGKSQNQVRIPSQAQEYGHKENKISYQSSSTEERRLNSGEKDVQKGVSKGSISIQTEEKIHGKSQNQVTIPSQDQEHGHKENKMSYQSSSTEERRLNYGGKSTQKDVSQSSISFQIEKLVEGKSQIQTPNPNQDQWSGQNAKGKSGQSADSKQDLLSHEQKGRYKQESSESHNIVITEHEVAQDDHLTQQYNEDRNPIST
Sequence of UniProt Q96LZ7 (Q96LZ7 whole entry, looked up): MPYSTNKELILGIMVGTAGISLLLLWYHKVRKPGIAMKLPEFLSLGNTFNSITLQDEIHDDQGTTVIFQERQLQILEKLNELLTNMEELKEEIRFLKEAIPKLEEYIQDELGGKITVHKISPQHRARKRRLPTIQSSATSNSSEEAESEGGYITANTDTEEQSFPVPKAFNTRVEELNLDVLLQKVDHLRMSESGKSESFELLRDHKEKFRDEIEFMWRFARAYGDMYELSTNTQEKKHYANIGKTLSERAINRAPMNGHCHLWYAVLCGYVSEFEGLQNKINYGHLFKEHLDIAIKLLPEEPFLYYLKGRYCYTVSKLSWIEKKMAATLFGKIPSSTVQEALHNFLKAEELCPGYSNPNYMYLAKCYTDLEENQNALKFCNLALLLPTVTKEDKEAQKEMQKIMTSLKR
Sequence of UniProt A1X283 (A1X283 whole entry, looked up): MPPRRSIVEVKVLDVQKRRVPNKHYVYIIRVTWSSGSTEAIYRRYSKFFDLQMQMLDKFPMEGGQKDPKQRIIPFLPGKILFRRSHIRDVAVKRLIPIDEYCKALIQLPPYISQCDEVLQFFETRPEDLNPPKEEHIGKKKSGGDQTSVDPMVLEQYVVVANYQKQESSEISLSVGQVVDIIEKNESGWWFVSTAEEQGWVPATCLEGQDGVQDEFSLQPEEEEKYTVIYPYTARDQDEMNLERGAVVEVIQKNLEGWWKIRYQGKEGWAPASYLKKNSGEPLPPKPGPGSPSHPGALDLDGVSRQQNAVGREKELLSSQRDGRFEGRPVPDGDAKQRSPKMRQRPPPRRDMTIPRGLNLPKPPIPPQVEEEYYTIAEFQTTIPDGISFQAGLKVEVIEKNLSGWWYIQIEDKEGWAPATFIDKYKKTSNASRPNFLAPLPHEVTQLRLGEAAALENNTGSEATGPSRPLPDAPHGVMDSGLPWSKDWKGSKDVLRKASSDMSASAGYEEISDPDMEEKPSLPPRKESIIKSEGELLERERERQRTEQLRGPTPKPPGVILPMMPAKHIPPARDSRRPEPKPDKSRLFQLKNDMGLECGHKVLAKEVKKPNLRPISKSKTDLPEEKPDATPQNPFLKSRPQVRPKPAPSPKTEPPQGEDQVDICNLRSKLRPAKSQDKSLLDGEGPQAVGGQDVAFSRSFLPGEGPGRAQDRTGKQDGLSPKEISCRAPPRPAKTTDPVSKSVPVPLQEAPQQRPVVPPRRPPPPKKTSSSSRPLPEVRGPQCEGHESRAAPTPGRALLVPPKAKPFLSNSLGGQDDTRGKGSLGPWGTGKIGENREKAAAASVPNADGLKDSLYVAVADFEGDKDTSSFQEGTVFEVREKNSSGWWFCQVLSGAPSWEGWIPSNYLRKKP

For RAP2C (UniProt Q9Y3L5), the log2 fold change in assay [1] was -0.046; in assay [2], 0.007; in assay [3], -0.144; in [4] it was 0.06; in assay [5], -0.742 (active); in [6], -0.039. The log2 fold change in assay [7] was -0.108; in assay [8], 0.009; in [9], 0.115; in [10], 0.157; in [11] it was 0.181; in assay [12], 0.069. Also, the log2 fold change in [13] was 0.018; in assay [14] it was 0.019; in assay [15], 0.047; in [16] it was -0.032; in assay [17] it was 0.086; in [18], 0.041.

For the target SH3PXD2B (UniProt A1X283), the log2 fold change in assay [1] was 0.002; in assay [2], 0.246; in [3], 0.055; in assay [5], 0.077; in assay [6] it was -0.1; in assay [9], -0.954 (active). Moreover, the log2 fold change in assay [10] is -0.058; in [11] it was -0.124; in [12], 0.129; in assay [14], -0.152; in assay [15], 0.024; in assay [18], 0.

As for RMDN2 isoform 2 (UniProt Q96LZ7), the log2 fold change in assay [19] is 0; in assay [20], 0.145; in assay [8] it was -0.112; in [11], -0.556; in [12], 0.661; in assay [14], -0.115. For the same target, the log2 fold change in [16] was -0.104; in assay [18] it was -0.231.

As to ROMO1 (UniProt P60602), the log2 fold change in [1] was 0.023; in assay [2] it was 0.121; in [3], 0.064; in assay [4], 0.117; in [5] it was -0.033; in assay [6], -0.003. Further, the log2 fold change is -0.059 in assay [7]; -0.061 in assay [8]; 0.056 in assay [9]; -0.022 in assay [10]; -0.001 in assay [11]; 0.027 in assay [12]. In addition, the log2 fold change in [13] is -0.03; in [14], -0.039; in assay [15] it was 0.066; in assay [16], 0.063; in assay [17], 0.062; in assay [18], 0.01.

For the target SEMG2 (UniProt Q02383), the log2 fold change was -0.058 in assay [1]; 0.096 in assay [2]; -0.021 in [3]; -0.032 in assay [5]; -0.043 in [6]; -0.089 in assay [9]. For the same target, the log2 fold change is 0.016 in assay [10]; -0.083 in assay [11]; 0.056 in assay [12]; 0.003 in assay [14]; 0.008 in assay [15]; -0.044 in assay [18].

As for RICTOR isoform 3 (UniProt Q6R327), the log2 fold change is -0.017 in [1]; -0.146 in [2]; -0.027 in assay [4]; -0.015 in assay [5]; -0.127 in assay [6]; -0.072 in assay [7]. For the same target, the log2 fold change is 0.141 in assay [10]; -0.102 in [11]; 0.176 in assay [12]; -0.044 in assay [13]; -0.023 in assay [14]; -0.052 in assay [17].

For the target SIK3 (UniProt H0Y4E8), the log2 fold change in [1] is -0.144; in assay [19], 0.084; in assay [3], 0.027; in [4] it was 0.035; in assay [5], 0.118; in [6], -0.106. Moreover, the log2 fold change in [7] was -0.056; in assay [20], -0.058; in assay [8] it was 0.185; in assay [10] it was -0.122; in [11], -0.053; in assay [12], -0.179. The log2 fold change in assay [13] is -0.037; in assay [14], 0.003; in assay [15], -0.016; in assay [16] it was 0; in assay [17], 0.251; in assay [18] it was -0.035.
